The text below walks through data of publication PMC5540273 (PLoS ONE, 2017).

Molecules are shown by their SMILES.
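Also: KINOMEscan kinase panel screen.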

The test system of the experiment is NEK11. Conditions: concentration: 1 μM, replicates: in singlicate; n = 1.
In the case of `O=C(O)C(F)(F)F.O=C(O)C(F)(F)F.O=c1[nH]ccc2nc(N[C@@H]3CCCNC3)nc(Nc3ccc(S(=O)(=O)N4CCOCC4)cc3)c12` [GSK2177277], the “%Inh” value was found to be 0%.

For the compound `COc1cc(Nc2nccc(N3CCC(NC(=O)c4cc5ccccc5s4)C3)n2)cc(OC)c1OC` (stereo not shown) [GSK1379760], the “%Inh” value amounted to 0%.

With `CN1CCN(Cc2cccc(-c3ccc4c(Nc5ccc(Oc6ccccc6)cc5)ccnc4c3)c2)CC1` [GW578342], the “%Inh” value came out at 28%.

For the compound `Fc1ccc(-c2ncn(C3CCNCC3)c2-c2ccnc(Oc3ccc(-c4ccccc4)cc3)n2)cc1` [SB-245391], the “%Inh” value amounted to 24%.

Turning to `Cc1ccc(S(=O)(=O)Nc2ccc(Nc3nccc(Nc4cccc5[nH]ncc45)n3)cc2)cc1` [GSK581271], the “%Inh” value is listed as 27%.

As for `COC(=O)Nc1nc2ccc(Oc3ccc(NC(=O)Nc4cc(C(F)(F)F)ccc4F)cc3)cc2n1C.Cl` [GW692089], the “%Inh” value was found to be 25%.

Take `O=C(Nc1n[nH]c2nc(-c3ccc(O)cc3)ccc12)C1CC1` [SB-710363]: the “%Inh” value is reported as 0%.

In the case of `CNC(=O)c1ccccc1Nc1nc(Nc2ccc(N3CCOCC3)cc2)ncc1Cl.Cl` [GSK1576028], the “%Inh” value turned out to be 85%.

`Cl.NC(=O)c1cccc(Nc2nccc(Nc3ccc(Oc4c(Cl)cccc4Cl)c(Cl)c3)n2)c1` [GW659009]: the “%Inh” value is listed as 0%.

`COc1cc(Nc2nccc(-c3c(-c4cccc(NC(=O)c5c(F)cccc5F)c4)nn4ccccc34)n2)cc(OC)c1OC` [GSK323521]: the “%Inh” value is 0%.

On to `Cn1cc(-c2ccc3c(c2)CCN3C(=O)Cc2cccc(F)c2)c2c(N)ncnc21` [GSK2603358], for which the “%Inh” value stood at 8%.

Regarding `Cc1cccc(Nc2nc(N[C@H]3CCNC3)ncc2C(N)=O)c1.Cl` [GSK2197149], the “%Inh” value is 0%.

Take `c1ccc(-c2n[nH]cc2Nc2ccnc3ccccc23)nc1` [GW694077]: the “%Inh” value turned out to be 0%.

Turning to `CN(C)Cc1ccc(-c2ccc3c(Nc4ccc(Oc5ccccn5)cc4)ccnc3c2)o1` [GW567148], the “%Inh” value was found to be 8%.

For `CCS(=O)(=O)c1ccc(OC)c(Nc2nccc(-c3c(-c4cccc(NC(=O)c5c(F)cccc5F)c4)nn4ncccc34)n2)c1` [GSK326180], the “%Inh” value is listed as 0%.

As to `COc1cccc(C2=C(Nc3ccc(Cl)c(C(=O)O)c3)C(=O)NC2=O)c1` [SB-390769], the “%Inh” value is reported as 27%.

On to `COc1cccc(NC(=O)NC2CCN(c3ccnc(Nc4cc(OC)c(OC)c(OC)c4)n3)C2)c1` (stereo not shown) [GSK1379763], for which the “%Inh” value came to 0%.

Regarding `Cc1ccc(C)c(NC(=O)NC2CCN(c3ccnc(Nc4ccc(F)cc4)n3)C2)c1` (stereo not shown) [GSK1379720], the “%Inh” value is reported as 15%.

Regarding `Cc1ccc(F)c(C(=O)Nc2cccc(-c3nn4ccccc4c3-c3ccnc(Nc4cccc(F)c4)n3)c2)c1F` [GSK361061], the “%Inh” value turned out to be 0%.

As to `Cc1occc1-c1ncc(OC[C@@H](N)Cc2c[nH]c3ccccc23)cc1-c1ccc2[nH]nc(C)c2c1.O=C(O)C(F)(F)F` [GSK682037], the “%Inh” value turned out to be 0%.

With `COc1ccc(Nc2nccc(N3CCC(NC(=O)Nc4cccc(OC)c4)C3)n2)cc1` (stereo not shown) [GSK1379742], the “%Inh” value is on record as 0%.

Regarding `CC(=O)N1CCN(c2ccc(Nc3nccc(-c4sc(C(C)C)nc4-c4cccc(NS(=O)(=O)c5cccc(Cl)c5)c4)n3)cn2)CC1` [GSK1660437], the “%Inh” value came to 90%.

For the compound `Nc1ncnc2c1nc(-c1ccccc1)n2-c1ccccc1` [SKF-97293], the “%Inh” value is 30%.

Take `O=C(NC1CCN(c2ccnc(Nc3ccc(F)cc3)n2)C1)c1cc2ccccc2s1` (stereo not shown) [GSK1379716]: the “%Inh” value amounted to 20%.

Consider `COc1cccc(C(=O)Nc2cccc(Oc3ccc4nc(NC(=O)C5CC5)cn4n3)c2)c1`, for which the “%Inh” value turned out to be 0%.

In the case of `Cl.Cl.NCC(C(=O)Nc1cc(Br)c(-c2ccnc3[nH]ccc23)s1)c1ccccc1` (stereo not shown) [GSK1269851], the “%Inh” value stood at 0%.

`Cn1cc(-c2ccc3c(c2)CCN3C(=O)Cc2cccc(Cl)c2)c2c(N)ncnc21` [GSK2606590]: the “%Inh” value came out at 0%.

As to `COc1cc(Nc2ncc3c(C)nc(-c4cc5ccccc5[nH]4)n3n2)cc(OC)c1OC` [GW869516], the “%Inh” value is 86%.

`O=C(Nc1cccc(-c2nn3ccccc3c2-c2ccnc(Nc3cccc(F)c3)n2)c1)c1c(F)ccc(F)c1Cl` [GSK357952]: the “%Inh” value is recorded as 6%.

As to `C[C@@H](Oc1cc(-n2cnc3cc(-c4ccnc(NCCS(C)(=O)=O)c4)ccc32)sc1C(N)=O)c1ccccc1Cl` [GSK907232], the “%Inh” value is 0%.

As to `COc1cccc(-c2ccc3c(NC(=O)C4CC4)n[nH]c3n2)c1` [SB-710903], the “%Inh” value is reported as 36%.

Take `Cc1ccc(C(=O)N2CC[C@@H](O)C2)cc1-n1c(C)cc(OCc2ccc(F)cc2F)c(Br)c1=O`: the “%Inh” value was 0%.

As to `Cl.c1ccc(-c2ccc3c(Nc4ccc5[nH]ccc5c4)ccnc3c2)nc1` [GW440138], the “%Inh” value amounted to 0%.

As for `CCc1ccc(-c2ccc3c(c2)-c2c(cnn2C)S(=O)(=O)N3C)cc1`, the “%Inh” value came to 0%.

`COc1ccc(Nc2nccc(NCCNC(=O)c3cc4ccccc4s3)n2)cc1` [GSK1379896]: the “%Inh” value is given as 3%.

As to `Nc1ncc(-c2ccc3nccc(-c4ccncc4)c3c2)cc1S(=O)(=O)N1CCOCC1` [GSK1627798], the “%Inh” value was 0%.

Turning to `O=C(Nc1n[nH]c2cc(-c3ccoc3)ccc12)C1CC1` [SB-738481], the “%Inh” value stood at 4%.
